The campaign covered roughly 48,000 compounds. About 13,000 (27%) showed an effect of 50% or more. Some of the results follow.

This assay relates to Wolbachia pipientis. The assay can be described thus: Anti-Wolbachia Cell-Based Screen. The format is functional. The arrangement: scale not given: in the data most compounds retested in dose-response had high values. The note with it: 5 µM.
Consider `CC(C)c1nc(C2CCCN(Cc3nnc(C4CC4)o3)C2)no1` (centres undefined), for which the “Percent Effect” value is on record as -2.987%. The value for `COCC(=O)N1CCC(Oc2cccc(C)c2)CC1` was 14.96%; that for `COc1ccccc1N1CCN(CC[C@H](O)c2ccccc2)CC1=O` was -5.081%; that for `CN(C)C(=O)CN1C[C@@H]2CC[C@H](C1)N(Cc1cc(F)ccc1F)C2` was 15.49%. The value for `CN(C)c1ncccc1CNS(=O)(=O)c1cc(F)ccc1F` was 114.6%; that for `Cc1nn(C)c(C)c1CC(=O)N1CCC(N(C)c2cccnn2)CC1` was -21.95%. The value for `CCNC(=O)CN1CCOC(c2ccccc2C(F)(F)F)C1` (centres undefined) was -9.523%; that for `CNC(=O)c1cccc(CC2COCCN(Cc3ccsc3)C2)n1` (centres undefined) was 152.2%; that for `Cn1ccnc1CN1CCN(c2ccc(C#N)cn2)CC1` was -0.9775%. As to `COc1cc(C)nc(N2CCN(C(=O)CCc3ccncc3)CC2)n1`, the “Percent Effect” value is given as -15.67%. The value for `CCc1cnc(C)nc1NCC(O)CN1CCCCCC1` (centres undefined) was -1.473%. The value for `Cc1nc(COCC2CNCc3nccn3C2)cs1` (centres undefined) was 1.667%; that for `CC(C)Nc1nc(N2CCCC2)nc2c1CN(C(C)C)CC2` was 4.85%. The value for `CC(=O)N1N=C(Cc2ccccc2)OC1C(=O)NCC(=O)OC(C)(C)C` (centres undefined) was 112%; that for `COCCN1CC2(CCOCC2)c2cc(NC(=O)C3CC=CC3)ccc21.O=C(O)C(F)(F)F` was 98.06%; that for `CCC(=O)Nc1cccc(OCC(=O)N(C)Cc2nccn2CC)c1` was -14.09%. For `COCC(C)NC(=O)c1nnn(-c2ccc(Br)cc2)n1` (centres undefined), the “Percent Effect” value is recorded as 4.837%.

Take `COc1ccc(C(C)NCc2c[nH]nc2C)cc1Br.Cl` (centres undefined): the “Percent Effect” value was 2.435%.

On to `Cc1n[nH]c(C)c1C1COCCN1C(=O)c1ccccc1` (centres undefined), for which the “Percent Effect” value was 5.535%. The value for `O=C1CCCN1CCCN1CCCC1Cn1cccn1` (centres undefined) was 2.247%; that for `CN(Cc1cccnc1)CC1CN(C(=O)C2CC2)Cc2nccn2C1.O=C(O)C(F)(F)F.O=C(O)C(F)(F)F` (centres undefined) was -3.173%; that for `COCCOc1ccnc(-c2noc([C@@H]3CCCN3CC(C)(C)C)n2)c1` was 20.74%. With `CCOCC1c2c(ncn2C)CCN1C(=O)c1ccoc1` (centres undefined), the “Percent Effect” value was 86.79%. The value for `COCCN(CCOC)C(=O)c1sc(C)nc1C` was -9.667%; that for `O=C(NCc1ccccc1CN1CCCC1)Nc1cccnc1` was 1.889%; that for `Cc1ccc2[nH]c(CN(C)Cc3ccccc3C(=O)O)nc2c1` was -3.287%. The value for `COc1cc(F)ccc1N1CCN(Cc2nnc(C3CC3)o2)CC1` was -5.388%. As for `Cc1cc(S(=O)(=O)Nc2cccc(I)c2)sc1C(=O)O`, the “Percent Effect” value was 5.422%.

With `CCn1cc(CN2CCN(C)C3(CCC(=O)N(CC4CC4)CC3)C2)cn1` (centres undefined), the “Percent Effect” value is listed as 0.5097%. Turning to `Cc1nc(-c2cc(C(=O)O)co2)cs1`, the “Percent Effect” value is reported as 4.91%. The value for `CC1(C)CN(C(=O)c2ccc3nncn3c2)CCS1` was -32.23%; that for `CCc1nc(CC)n(CC(=O)N(C)Cc2ccc(F)cc2)n1` was -4.811%. Consider `OC1(CN2CCOC(CNc3cccnn3)C2)CCCCC1` (centres undefined), for which the “Percent Effect” value is reported as 90.58%. `O=C(NCc1cnc2n1CCN(Cc1cccs1)C2)c1ccno1.O=C(O)C(F)(F)F`: the “Percent Effect” value is on record as -34.76%. The value for `CS(=O)(=O)N1C[C@@H]2COC[C@]2(CN2CCOCC2)C1.O=C(O)C(F)(F)F` was 2.768%; that for `Cc1cnn(CC2CN(Cc3cccc(OCC(N)=O)c3)CCO2)c1` (centres undefined) was -6.391%; that for `CC(C)c1nnc(NC(=O)N2CCCC2c2ccncc2)s1` (centres undefined) was 0.4499%. The value for `O=C(NCCC1CN(Cc2c[nH]cn2)CCO1)Nc1ccccc1` (centres undefined) was -0.1872%; that for `Cc1nc(N)ncc1C(=O)N1CCCC1(C)C(=O)N(C)C` (centres undefined) was 88.37%. The value for `Cc1ccc(NC(=O)CN2CCCNC2=O)c(SC(F)(F)F)c1` was -6.443%; that for `NC(=O)c1cnc(NC2CC2)nc1CCNC(=O)Cc1ccccc1` was 131.4%; that for `Cc1ccsc1C(=O)N1Cc2ncn(C)c2C(COCC2CC2)C1.O=C(O)C(F)(F)F` (centres undefined) was 46.58%. With `Cc1cc(C)n(CC2CCCN2Cc2cccc(C#N)c2)n1` (centres undefined), the “Percent Effect” value is given as -4.614%. The value for `CCCN(CC)C(=O)c1ncn2c1CN(C)S(=O)(=O)c1ccccc1-2` was 93.03%; that for `COC(=O)C(NC(=O)Nc1ccc(C(C)=O)cc1)C(C)C` (centres undefined) was 123.5%. Turning to `COC1COC2(CCN(c3ccc(C#N)cc3)CC2)C1.O=C(O)C(F)(F)F` (centres undefined), the “Percent Effect” value is listed as -8.699%. Consider `CC(C)N1CCC(c2nccnc2Nc2cnccn2)CC1`, for which the “Percent Effect” value was 128.3%. The value for `Cc1cc(CN(C)CCC(O)c2ccccc2)no1` (centres undefined) was 107.6%. Regarding `CNC(=O)N1CC[C@@H]2CN(Cc3ccccc3)S(=O)(=O)[C@@H]2CC1`, the “Percent Effect” value is reported as 102%.

With `CN(C)CCN1CC(C(=O)NCc2ccc(C#N)cc2)CC1=O` (centres undefined), the “Percent Effect” value is listed as -12.86%.

Consider `Cc1nn(C)c2nc(N3CCNC(=O)C3Cc3ccccc3)sc12` (centres undefined), for which the “Percent Effect” value is listed as 4.207%.

Turning to `Cc1cc(C#N)ccc1S(=O)(=O)NCc1cnc(N(C)C)n1C`, the “Percent Effect” value amounted to -10.13%. The value for `Cc1nc(CN2CCC(CNC(=O)C3(C#N)CCCC3)CC2)oc1C` was -2.689%; that for `CNC(=O)CCc1cc(C)nc(C2CCN(c3cnccn3)CC2)c1` was 163%.

In the case of `CCN1CC[C@]2(CN(C(=O)C3CCOCC3)C[C@H]2c2ccccc2)C1=O`, the “Percent Effect” value was -4.584%. Consider `NC(=O)C1CN(c2ncnc3c2Cc2ccccc2OC3)CCO1` (centres undefined), for which the “Percent Effect” value is -2.361%. The value for `O=C1CCN(C(=O)NCCc2c[nH]c3ccc(Cl)cc23)CCN1` was 98.23%; that for `Cc1nc(-c2ccc(S(=O)(=O)N3CCC=C(F)C3)cc2)co1` was 3.194%; that for `Cn1ccc(CN2CCC(Cc3ccccc3)CC2)cc1=O` was 141.3%. The value for `CCCn1nc2c(cc1=O)CN(Cc1c(C)noc1C)CC2` was -3.39%; that for `Cc1nccnc1N1Cc2cnn(Cc3ccc(F)cc3)c2C1` was 9.58%. In the case of `O=C(Nc1cccnc1)[C@H]1C[C@H]2OCC[C@H]2N(C(=O)c2ccsc2)C1.O=C(O)C(F)(F)F`, the “Percent Effect” value is -10.81%. The value for `O=C(NCc1ccccn1)[C@]12COC[C@H]1CN(Cc1ccccc1F)C2.O=C(O)C(F)(F)F.O=C(O)C(F)(F)F` was 103.6%. As to `Cc1ccc(CN2CCC3(CCC3NS(=O)(=O)c3ccccc3)CC2)o1.O=C(O)C(F)(F)F` (centres undefined), the “Percent Effect” value was -9.512%. The value for `C[C@@H]1CN(C(=O)c2nc3ccc(Cl)cn3c2-c2ncc[nH]2)C[C@H](C)O1` was 103.5%. In the case of `CC(O)c1cn(CC2CCN(C(=O)CN3CCCC3=O)CC2)nn1` (centres undefined), the “Percent Effect” value is on record as -6.496%. On to `COCCCN(Cc1ccncc1)C(=O)C1COc2ccccc2C1` (centres undefined), for which the “Percent Effect” value is reported as -18.33%.

Take `CC1CCN(c2ccc3c(-c4ncc(C(=O)O)s4)noc3c2)CC1`: the “Percent Effect” value is listed as -16.58%. As for `N#Cc1cccc(SCCS(N)(=O)=O)c1`, the “Percent Effect” value is listed as 2.301%.

For the origin of these results see ChEMBL document CHEMBL3988442, “University of Dundee, Small-Polar-MMV Screening Library” (2021).
